ELG1 DNA repair = qHTS screen for small molecules that inhibit ELG1-dependent DNA repair in human embryonic kidney (HEK293T) cells expressing luciferase-tagged ELG1; HEK293T ELG1-luciferase reporter, luminescence, 16 h; DNA damage induced by 5-fluorouridine; Potency, µM (series often up to 46.1 µM), for the others: at the highest dose activity change, negative = inhibition, actives largely listed as inhibitors; hit rate 2.3% among 330,000; AID 504467, 2011; note: potency is the fitted concentration of half-maximal effect; nearly all actives have a fitted effect of over 55% in size
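Overnight (16 hr) co-exposure of 2,000 cells/well to 5-fluorouridine and compound at 37 °C preceded detection. Luciferase was quantified via ONE-Glo luminescence; loss of signal denotes inhibition.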
DT40 TDP1 no CPT = qHTS for Inhibitors of human tyrosyl-DNA phosphodiesterase 1 (TDP1): qHTS in cells in absence of CPT | Potency, µM (doses to about 46.2 µM), for inactives: at the top dose activity change, negative = growth inhibition, actives largely listed as inhibitors | DT40 Tdp1-/- hTDP1 cells, no CPT, ATP luminescence, 48 h | AID 686978, 2013 | hit rate 15% among 420,000; note: potency is the fitted concentration of half-maximal effect; nearly all actives have a fitted effect of over 55% in size
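Cells were dispensed at 400 per well, compounds added by pin tool, plates incubated ≥48 hr at 37 °C, then CellTiter-Glo added for 30 min at room temperature before luminescence reading. Line: DT40 Tdp1-/- complemented with hTDP1; camptothecin omitted.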
Gal4-VP16 FLuc = VP16 counterscreen qHTS for inhibitors of ROR gamma transcriptional activity | Potency, µM (doses to about 53.6 µM), for inactives: top-dose activity, negative = inhibition, hits mostly inhibitors | hit rate 3.5% among 310,000 | Drosophila S2 Gal4-VP16 UAS-luciferase, luminescence, 20 h;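 note: Gal4-VP16 expression switched on by copper sulfate through the metallothionein promoter; potency is the fitted concentration of half-maximal effect; nearly all actives have a fitted effect of over 50% in size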
RORg inh = qHTS for inhibitors of ROR gamma transcriptional activity. Nuclear receptor ROR-gamma (Mus musculus), P51450. Drosophila S2 Gal4-RORgamma UAS-luciferase reporter, 20 h. Potency, µM (doses to about 53.6 µM), for the others: at the highest dose activity change, negative = inhibition, actives largely listed as inhibitors. hit rate 5.4% among 310,000. AID 2551, 2010; note: potency is the fitted concentration of half-maximal effect; nearly all actives have a fitted effect of over 60% in size
Target sequence (P51450 whole entry, looked up, the tested form may be a part): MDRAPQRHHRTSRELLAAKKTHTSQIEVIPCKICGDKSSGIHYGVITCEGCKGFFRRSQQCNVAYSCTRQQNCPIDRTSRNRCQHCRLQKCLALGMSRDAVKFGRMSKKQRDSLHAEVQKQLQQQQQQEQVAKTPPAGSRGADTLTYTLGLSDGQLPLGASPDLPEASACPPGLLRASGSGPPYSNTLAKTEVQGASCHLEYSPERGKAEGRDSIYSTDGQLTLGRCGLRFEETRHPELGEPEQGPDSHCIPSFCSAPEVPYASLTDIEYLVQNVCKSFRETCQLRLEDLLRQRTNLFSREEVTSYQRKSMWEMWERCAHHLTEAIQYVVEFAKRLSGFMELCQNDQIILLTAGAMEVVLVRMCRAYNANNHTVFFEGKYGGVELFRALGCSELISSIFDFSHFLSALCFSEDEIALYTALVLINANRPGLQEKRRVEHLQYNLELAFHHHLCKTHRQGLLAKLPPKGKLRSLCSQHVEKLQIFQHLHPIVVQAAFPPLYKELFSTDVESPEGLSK
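Read-out: Photinus luciferase luminescence; inhibitors lower reporter signal. Insect Schneider cells with Gal4-ROR gamma fusion under metallothionein promoter, UAS reporter; 700 uM final copper sulfate induction, 20 hr, ambient temperature.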
DT40 TDP1 CPT = qHTS for Inhibitors of human tyrosyl-DNA phosphodiesterase 1 (TDP1): qHTS in cells in presence of CPT; chicken DT40 Tdp1-/-;hTDP1 cells + 20 nM CPT, ATP luminescence, 48 h; Potency, µM (titrated, usually from 46.2 µM), for the others: at the highest dose activity change, negative = growth inhibition, hits mostly inhibitors; hit rate 12% among 420,000; AID 686979, 2013; note: potency is the fitted concentration of half-maximal effect; nearly all actives have a fitted effect of over 55% in size
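Chicken DT40 Tdp1-/- cells stably complemented with human TDP1 were seeded at 400 cells/well in medium containing 20 nM camptothecin, exposed to pin-transferred compounds, and grown at 37 °C for at least 48 hr. Viability was read as ATP luminescence.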
IL-1B inflam inh = qHTS for Inhibitors of Inflammasome Signaling: IL-1-beta AlphaLISA Primary Screen. AID 743279, 2014. hit rate 4.7% among 360,000. activity change, % at 57.5 µM. THP-1 LPS/ATP IL-1B secretion, AlphaLISA, 16 h; active compounds read low; in the data active = activity change below about -50%; inconclusive = mostly about -30% to -49%
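Secreted IL-1B measured by AlphaLISA bead assay after 16 h compound exposure of THP-1 cells; compounds (final up to 57.5 uM) added 1 h before LPS (250 ng/mL) and ATP (1.25 mM) stimulation; lower signal means less secretion.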
An asterisk follows results filed as active; ? = inconclusive; · = no result shown; [ ] = remark or other dose. Rows were chosen to be rich in hits. Some 21% of all compounds tested hit in one or more screens of this group. Unless noted, calls come from the whole dose curve; as a rule, active = well fitted curve in the direction sought with a large enough effect; inconclusive = small, poorly fitted or top-dose-only effect, or another doubt; inactive = no such curve, though single readings can be large; an effect the other way counts as inactive or inconclusive. % is set by controls: 0 for no effect and ±100 for the full control effect.

SMILES	ELG1 DNA repair	DT40 TDP1 no CPT	Gal4-VP16 FLuc	RORg inh	DT40 TDP1 CPT	IL-1B inflam inh
COC(=O)c1cc2oc(C)cc2n1Cc1ccc(C)cc1	·	?	·	·	-23%	·
O=C(Nc1ccc(Cl)cc1)c1ccc(S(=O)(=O)N2CCOCC2)cc1	?	?	-3%	49%	?	7
COC(=O)C1CCN(Cc2ccc3c(c2)CN(C(=O)c2ccc(-n4cnnn4)cc2)CCO3)CC1	·	-7%	·	·	0%[9.04 µM]	·
CCOc1ccc(CCN2C(=S)N([C@@H](CC(C)C)CN3CCCC3CN3C(=S)NC[C@@H]3CC(C)C)C[C@@H]2Cc2ccc(O)cc2)cc1 (stereo partly specified)	·	?	·	·	18µM*	?
COc1ccc(Cl)cc1NC(=O)c1cccc([N+](=O)[O-])c1O	·	8.2µM*	·	·	12µM*	-1
CCn1c(C)nc2cc(C(=O)N/N=C/c3ccccc3)ccc21	?	-18%	?	-39%	7%	-18
Cc1cccc2c1-c1sc(C(=O)NCCCN3CCCC(C)C3)cc1CO2 (stereo unspecified)	-4%	21µM*	-15%	?	?	-18
O=C(NC(=S)Nc1cccnc1Cl)c1ccc(Cl)cc1	?	-20%	?	8.9µM*	-28%	7
CN(C)C(=O)N1CCC(C(=O)N2CCCC(C(=O)c3ccc(C(C)(C)C)cc3)C2)CC1 (stereo unspecified)	15µM*	16µM*	-1%	?	?	-5
O=C1NC(Cc2ccccc2)c2nc3ccccc3c(=O)n2-c2ccc(Cl)cc21 (stereo unspecified)	8%	·	·	·	·	·
COc1ccc(C(NC(=O)/C=C/c2ccco2)c2ccc(OC)c(OC)c2)cc1OC	2%	2%	?	-6%	-11%	0
CCc1ccc(CN(C(=O)Nc2cccc(Cl)c2)c2ccccn2)cc1	·	?	·	·	18µM*	·
CCN(CC)CCn1c2c(c(SCC(=O)Nc3nc4ccc(C)cc4s3)nc1=O)CCC2	3%	5.8µM*	·	·	6.5µM*	6
Cc1c(C(=O)NC2CC2)oc2ccc(S(=O)(=O)N3CCCCCC3)cc12	?	?	4%	-13%	?	7
O=C(c1ccc(Cn2cc(Cl)cn2)cc1)N1CCN(c2ccccc2)CC1	·	?	23%	40%	-23%	3
CCOc1ccc(OCC)c(NC(=O)CSc2nc3ccccc3c(=O)n2C)c1	?	21µM*	20µM*	-15%	16µM*	20
Cc1ccc(Cl)cc1NC(=O)Nc1cccc(OCc2cc(=O)n3ccccc3n2)c1	·	-7%	·	·	10%	·
COc1ccccc1N1CCN(C(=O)c2cnn(-c3ccc(C)c(C)c3)c2C2CCN(C(=O)OC(C)(C)C)CC2)CC1	·	21µM*	·	·	21µM*	·
NS(=O)(=O)c1ccc(CCNC(=O)COC(=O)CC(c2ccccc2)c2ccccc2)cc1	21µM*	?	6%	55%	?	11

Screening results deposited in PubChem by National Center for Advancing Translational Sciences (NCATS).
